Rv3671c protease = Rv3671c serine protease inhibitors, primary screen, biochemical, fluorescence polarization, M. tuberculosis H37Rv | inhibition, % at 5.96 µM | actives 0.048% (n = 320,000) | P9WHR9; in the data active = inhibition above about 38%;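 also: extracellular domain of Rv3671c used as enzyme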
Target sequence (P9WHR9 whole entry, looked up, the tested form may be a part): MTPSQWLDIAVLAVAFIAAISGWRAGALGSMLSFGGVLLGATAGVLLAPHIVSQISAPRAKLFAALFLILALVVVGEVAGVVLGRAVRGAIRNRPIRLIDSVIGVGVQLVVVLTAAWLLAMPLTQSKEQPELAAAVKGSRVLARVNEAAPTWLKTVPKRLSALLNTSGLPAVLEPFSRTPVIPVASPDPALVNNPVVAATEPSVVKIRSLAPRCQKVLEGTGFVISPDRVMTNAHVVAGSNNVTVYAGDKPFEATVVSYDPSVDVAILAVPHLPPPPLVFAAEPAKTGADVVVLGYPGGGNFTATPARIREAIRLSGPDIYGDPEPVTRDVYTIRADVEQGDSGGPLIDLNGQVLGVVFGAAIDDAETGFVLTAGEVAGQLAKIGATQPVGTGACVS
Mtb bLac sens = beta-lactam sensitization of Mtb H37Rv, H37Rv. M. tuberculosis H37Rv growth with meropenem, percent inhibition. inhibition, % at 25 µM. actives 0.27% (n = 330,000). AID 434955, 2010; call rule not given here;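 also: growth measured after seven days incubation then overnight dye step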
MazF activator = activators of E. coli MazEF toxin-antitoxin RNase, primary screen, biochemical, fluorescence, uHTS; actives 0.32% (n = 350,000); FAM/BHQ RNA-DNA oligo cleavage fluorescence, 5 h; activation, % at 20 µM; Endoribonuclease toxin MazF (Escherichia coli (strain K12)), P0AE70; in the data active = activation above about 50%
Target sequence (P0AE70 whole entry, looked up): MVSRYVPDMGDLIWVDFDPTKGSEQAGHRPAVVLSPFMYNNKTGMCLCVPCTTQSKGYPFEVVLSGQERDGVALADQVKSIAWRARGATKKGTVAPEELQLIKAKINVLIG
RecA intein inh = Mtb RecA intein splicing inhibitors, primary screen, biochemical, fluorescence, HTS. Protein RecA (Mycobacterium tuberculosis (strain ATCC 25618 / H37Rv)), P9WHJ3. AID 2221, 2009. actives 0.75% (n = 290,000). cell-free RecA intein splicing. inhibition, % (no concentration beside the values); in the data active = inhibition above about 30%; inconclusive = no clear call, values can overlap the other calls
UGM FP inh = M. tuberculosis UGM enzyme inhibitors, primary screen, biochemical, fluorescence polarization, single point; purified UGM, fluorescence polarization probe displacement; inhibition, % at 10 µM; actives 0.06% (n = 320,000); in the data active = inhibition above about 10%, passing the limit was not always enough; inconclusive = no clear call, values can overlap the other calls
TcdB inh = TcdB glycohydrolase inhibitors, primary screen, biochemical, single point, plate reader. Toxin B (Clostridioides difficile), P18177. TcdB glycohydrolase enzymatic assay. inhibition, % at 9.99 µM. actives 0.24% (n = 350,000). AID 652162, 2013; in the data active = inhibition above about 10%
Each line names hits and unclear results; the compound was inactive in the other large screens. An excerpt weighted towards active compounds, which were near 0.97% of everything screened.

CC(C)Sc1nnc(NC(=O)c2ccco2)s1	TcdB inh 22.0
N#Cc1ccc(-c2cccnc2)nc1SCC(=O)c1ccccc1	MazF activator active
CCOC(=O)[C@H]1[C@H]2COc3ccccc3[C@@H]2N2C(=O)CN(Cc3ccc(C)cc3)C(=O)[C@@]12C	MazF activator 542.4 (no result: RecA intein inh)
CN(C1=C(N2CCCCC2)C(=O)c2ccccc2C1=O)c1ccccc1	none (no result: TcdB inh)
Nc1ncc(S(=O)(=O)c2ccc([N+](=O)[O-])cc2)s1	TcdB inh 11.3 (no result: Rv3671c protease, Mtb bLac sens, RecA intein inh, UGM FP inh)
NC(=O)c1cc2c3ccccc3ccn2c1-c1ccccc1	MazF activator 51
COc1ccc(Nc2nc(N3CCN(S(C)(=O)=O)CC3)nc3ccccc23)c(OC)c1	none (no result: RecA intein inh)
COc1ccccc1C#Cc1cnc2c(c1)C(=O)N([C@@H](C)CO)C[C@H](C)[C@@H](CN(C)C(=O)CN(C)C)O2	none (no result: Rv3671c protease, Mtb bLac sens, MazF activator, RecA intein inh, UGM FP inh)
COc1ccc(NC(=O)CN(C)S(=O)(=O)c2ccccc2)c([N+](=O)[O-])c1	MazF activator 262.9 (no result: TcdB inh)
COc1ccc(S(=O)(=O)N2CCC(C(=O)NCCC(=O)Nc3ccc(Cl)cc3)CC2)cc1	MazF activator 55
COc1ccc2oc(=O)c(-c3csc(Nc4cccc(O)c4)n3)cc2c1	MazF activator 133 (no result: TcdB inh)
Cc1ccc2nc(NCCc3ccc(Cl)cc3)c3nncn3c2c1	MazF activator 80
O=C(Cn1cnc2c(nnn2Cc2ccccc2F)c1=O)NCC1CCCO1 (configuration not stated)	none (no result: TcdB inh)
Cc1ccc(S(=O)(=O)N2CCCCC2)cc1NC(=O)CSc1ncnc2ccccc12	none (no result: UGM FP inh, TcdB inh)
CCOC(=O)c1c(C)[nH]c(C)c1C(=O)COC(=O)/C=C/c1ccc(OC)cc1	none (no result: Rv3671c protease, Mtb bLac sens, RecA intein inh, UGM FP inh)
Oc1ccc(Cc2ccccc2Cl)c(O)c1	TcdB inh 12.6 (no result: Rv3671c protease, Mtb bLac sens, RecA intein inh, UGM FP inh)
Cc1ccc2nc(Cl)c3nnnn3c2c1	RecA intein inh 78.7 (no result: TcdB inh)
Oc1ccc(/C=N/NC(=S)Nc2cccnc2)cc1O	TcdB inh 25.6
COc1ccc(-c2nnc(SCc3nnc(-c4ccccc4)o3)n2-c2ccccc2)cc1	MazF activator 69 (no result: TcdB inh)
O=C(O)COc1cccc(/C=C2/SC(=S)N(Cc3ccccc3)C2=O)c1	RecA intein inh 44.5
CC(C)OC(=O)CC(=O)c1sc2nc3c(cc2c1N)CN(C)CC3	UGM FP inh 16 (no result: TcdB inh)
CN1CCN(C(=O)C[C@@H]2CC[C@@H]3[C@H](COC[C@@H](O)CN3Cc3ccc(Oc4ccccc4)cc3)O2)CC1	none (no result: Rv3671c protease, Mtb bLac sens, MazF activator, RecA intein inh, UGM FP inh)
Cc1cc(O)c(C=O)c2c1C(=O)Oc1c(CO)c(O)c3c(c1O2)C(O)OC3=O (configuration not stated)	Rv3671c protease 56.7 (no result: RecA intein inh, TcdB inh)
Cc1nc2ccccc2c(=O)n1-c1ccc(C(=O)O)cc1	none
COc1ccccc1OCC(=O)Nc1ccc(-c2nnc(-c3ccco3)o2)cc1	TcdB inh 11.9
O=C(C[C@@H]1C[C@H]2c3cc(NC(=O)Nc4ccccc4F)ccc3O[C@H]2[C@H](CO)O1)NCc1ccc2c(c1)OCO2	none (no result: Rv3671c protease, Mtb bLac sens, MazF activator, RecA intein inh, UGM FP inh)
Cc1nn(-c2ccc(F)cc2)c(Cl)c1/C=N/NC(=O)c1cccs1	MazF activator 68 (no result: TcdB inh)
COc1ccc(-n2c(SCc3nnc(-c4ccccc4)o3)nnc2-c2ccccc2)cc1	Mtb bLac sens inconclusive (no result: TcdB inh)
O=C(Nc1ccc(O)cc1)/C(=C\c1cccs1)NC(=O)c1ccccc1	TcdB inh 19
COC(=O)N1C(=O)[C@](c2ccccc2)(C(C)C)N1C(=O)OC	none
O=c1[nH]c2cc3c(cc2cc1CN(Cc1ccccc1)Cc1nnnn1Cc1ccco1)OCCO3	none (no result: Rv3671c protease, Mtb bLac sens, UGM FP inh, TcdB inh)
CCCc1cc(-n2ccnc2)n2c(nc3ccccc32)c1C#N	MazF activator 82.1 (no result: TcdB inh)
C[C@@H]1CN([C@@H](C)CO)C(=O)c2cc(C#CCN(C)C)cnc2O[C@H]1CN(C)C(=O)Cc1ccncc1	none (no result: Rv3671c protease, Mtb bLac sens, MazF activator, RecA intein inh, UGM FP inh)
O=c1cc(CSc2nc3ccccc3[nH]2)c2ccccc2[nH]1	none
O=C(Nc1ccc(F)cc1)c1nc(S(=O)(=O)Cc2ccccc2)ncc1Cl	none
CC(C)(C)c1cc(C(=O)CCN2CCOCC2)cc(C(C)(C)C)c1O	RecA intein inh 30
Fc1ccc(CSc2nc3ccccc3[nH]2)c2ccccc12	MazF activator 54 (no result: TcdB inh)
COc1ccc(-c2nc(-c3ccncc3)no2)cc1	MazF activator 90.9 (no result: Rv3671c protease)
COc1ccc(CN(C)C[C@@H]2Oc3ccc(NC(=O)Nc4ccc5c(c4)OCO5)cc3CC(=O)N([C@H](C)CO)C[C@@H]2C)cc1	none (no result: Rv3671c protease, Mtb bLac sens, MazF activator, RecA intein inh, UGM FP inh)
Cc1onc(-c2c(F)cccc2Cl)c1C(=O)Nc1nccs1	none
COc1ccc(C2C=C(c3cccs3)Nc3nc(CCCO)nn32)cc1 (configuration not stated)	UGM FP inh 28.6 (no result: MazF activator, RecA intein inh, TcdB inh)
Cc1ccc(N=Cc2sc(O)c3ccccc23)cc1	none (no result: TcdB inh)
O=C(N/C=N/OCc1ccc(Cl)cc1Cl)NOCc1c(Cl)cccc1Cl	MazF activator 79.7 (no result: TcdB inh)
O=C(COC(=O)c1cccc2c1C(=O)c1ccccc1C2=O)NC1CCCCC1	none
CC(=O)c1cc2c(C)c(C(=O)c3ccccc3)oc2cc1O	MazF activator 88.6 (no result: TcdB inh)
COc1cc(/C=C2/C(=N)N3C(=NC2=O)SN=C3S(C)(=O)=O)ccc1OS(=O)(=O)c1ccccc1	none (no result: MazF activator, TcdB inh)
Cc1ccc(-c2[nH]nc3c2C(c2ccoc2)C(C#N)=C(N)O3)cc1C (configuration not stated)	RecA intein inh 92.3 (no result: TcdB inh)
CC(=O)N1[C@@H]2c3cccc(=O)n3C[C@H]1[C@H](CO)[C@H]2C(=O)N[C@@H](C)c1ccccc1	none (no result: Rv3671c protease, Mtb bLac sens, MazF activator, RecA intein inh, UGM FP inh)
CC(=O)Oc1ccccc1N(C(C)=O)S(=O)(=O)c1ccc2ccccc2c1	none
CNC[C@H]1Oc2ccc(NC(=O)Cc3ccccc3)cc2C(=O)N([C@@H](C)CO)C[C@H]1C	none (no result: Rv3671c protease, Mtb bLac sens, MazF activator, RecA intein inh, UGM FP inh)
COc1ccc(-c2ccc(/C=C3/C(=N)N4C(C)=CSC4=NC3=O)o2)c([N+](=O)[O-])c1	Mtb bLac sens inconclusive, MazF activator 68 (no result: TcdB inh)
COc1ccc(-c2cn3cc(C)ccc3n2)cc1F	TcdB inh 20.2 (no result: RecA intein inh)
CC1(C)OC2C(O1)[C@@H](CO)O[C@H]2n1cnc2c(N)ncnc21 (some centres not stated)	TcdB inh 13.6
O=S(=O)(N[C@@H]1CC[C@@H](CCn2cc(Cc3ccccc3)nn2)O[C@@H]1CO)c1ccccc1F	none (no result: Rv3671c protease, Mtb bLac sens, MazF activator, RecA intein inh, UGM FP inh)
